Measurements: PubChem BioAssay (Tox21)
Inconclusive results are not listed. Unmarked numbers belong to inactive results. Activity calls are given as the source filed them. Calls follow the shape of the dose curve; as a rule, active = well fitted cell-killing curve with a large enough effect in the repeat runs; inconclusive = weak or mixed curves, or effect the other way; inactive = no such curve, though single readings can be large or run the other way.

experiment: qHTS assay to identify small molecule antagonists of the progesterone receptor (PR) signaling pathway - cell viability counter screen (AID 1346798); conditions: PR-UAS-bla HEK293T viability, CellTiter-Glo luminescence, 16 h; series mostly up to 92.4 µM; activity change, negative = cytotoxicity: at the top concentration; also: nearly all actives have a fitted effect of over 50% in size
From the text: National Center for Advancing Translational Sciences [NCATS]
NIH Chemical Genomics Center [NCGC]
U.S. Environmental Protection Agency [EPA]
National Institutes of Environmental Health Sciences [NIEHS]
National Toxicology Program [NTP]
U.S. Food and Drug Administration [FDA]
Progesterone receptor (PR), a nuclear hormone receptor, plays an important role in development, metabolic homeostasis and reproduction. It is activated by the steroid hormone progesterone. Endocrine disrupting chemicals (EDCs) and their interactions with steroid hormone receptors like PR causes disruption of normal endocrine function. To identify the compounds that inhibit PR signaling, a PR-UAS-bla GripTite cell line i.e. PR-UAS-bla HEK293T (Invitrogen, Carlsbad, CA, USA) containing a beta-lactamase reporter gene under the control of an UAS response element was used to screen Tox21 10K compound library. The cytotoxicity of the Tox21 compound library against the PR-bla cell line was tested in parallel by measuring the cell viability using CellTiter-Glo assay in the same wells.
Tox21 Assay Protocol Summary:
PR-UAS-bla HEK293T cells were dispensed at 3,000 cells/4 uL of assay medium containing 2% charcoal stripped FBS per well into black wall/clear-bottom 1536-well plates using a Multidrop Combi (ThermoFisher Scientific, Waltham, MA) dispenser. After the assay plates were incubated at a 37C and 5% CO2 for 4 hr, 23 nL of compounds dissolved in DMSO, positive controls or DMSO only was transferred to the assay plate by a Pintool station (Kalypsys, San Diego, CA), followed by addition of 1 uL of R5020 in assay medium using a Flying Reagent Dispenser (FRD, Aurora Discovery, San Diego, CA). The plates were incubated at 37C and 5% CO2 for 16 hr. Then 1 uL of LiveBLAzer B/G FRET substrate was added using a Flying Reagent Dispenser, the plates were incubated at room temperature for 2 hours, and fluorescence intensity was measured by an Envision plate reader (PerkinElmer, Shelton, CT). For cell viability readout that measures cytotoxicity, 4 uL/well of CellTiter-Glo reagent was added into the assay plates using a FRD. After 30 min incubation at room temperature, the luminescence intensity in the plates was measured using a ViewLux (PerkinElmer) plate reader.
% is scaled to controls: 0 for no effect and ±100 for the full control effect; potency is read from the fitted curve at half-maximal effect.

| SMILES | activity change, negative = cytotoxicity | Potency |
| --- | --- | --- |
| CCCCCCCC(=O)OCCCCCC | -0.203% |  |
| CCCCCCCC/C=C/C(=O)O | -1.95% [at 42.5 µM] |  |
| C/C(C=O)=C\c1ccccc1 | -5.88% |  |
| O[C@@H](CNC[C@H](O)[C@H]1CCc2cc(F)ccc2O1)[C@@H]1CCc2cc(F)ccc2O1 |  | 29.8 µM (active) |
| COC(C)(C)OC | 9.95% |  |
| COc1cc(NS(=O)(=O)c2ccc(N)cc2)nc(C)n1 | -2.51% [at 42.5 µM] |  |
| O=C(O)/C=C/c1ccc(O)c(O)c1 | -3.88% |  |
| Nc1c(Cl)cc(Cl)cc1[N+](=O)[O-] | 0.996% |  |
| CCCCCCC(O)CCOC(C)=O (stereo not given) | 3.69% [at 238 µM] |  |
| C=CC(=O)NC(C)C | -4.17% |  |
| CN1CCCN(C(c2ccccc2)c2ccc(Cl)cc2)CC1 (stereo not given) |  | 15 µM (active) |
| [Cl][Nd]([Cl])[Cl] | -5.13% |  |
| O=P(O)(O)Oc1ccccc1 | -7.96% |  |
| CCCCCCCCCCCCCC(=O)OCC(O)CO (stereo not given) | -4.62% |  |
| COC(=O)CC(C(C)=O)C(=O)OC (stereo not given) | 10.5% |  |
| CCC(=O)OCc1ccc(OC)cc1 | 1.97% |  |
| SCCc1cnccn1 |  | 30.6 µM (active) |
| CCN(CC)C(=O)N1CCN(C)CC1 | 0.745% [at 42.5 µM] |  |
| BrC(Br)C(Br)Br | 3.13% |  |
| CC(C)OC(=O)c1ccccc1C(=O)OC(C)C |  | 61.1 µM (active) |

| SMILES | activity change, negative = cytotoxicity | Potency |
| --- | --- | --- |
| OCC(CO)n1cnc(-c2ccc(F)cc2)c1-c1ccnc(Oc2ccccc2)n1 | 5.79% |  |
| CCCCOC(=O)CCCCC(=O)OCCCC | 8.65% |  |
| O=[N+]([O-])c1ccc2ncccc2c1 | 3.4% |  |
| CNC1CCCN(c2c(F)cc3c(=O)c(C(=O)O)cn(C4CC4)c3c2OC)C1 (stereo not given) | 7.3% [at 42.5 µM] |  |
| CCCCOCCOC(=O)c1cccnc1 | 1.71% [at 42.5 µM] |  |
| CCCCCc1ccco1 | -0.858% [at 42.5 µM] |  |
| CC1CCCO1 (stereo not given) | 6.78% |  |
| CC(C)(C(=O)c1cccnc1)c1cccnc1 | 29.5% [at 42.5 µM] |  |
| N[C@@H](Cc1cc(I)c(O)c(I)c1)C(=O)O | 0.633% [at 42.5 µM] |  |
| CCOCCC(=O)OCC | -1.07% |  |
| CCCCCC | -7.24% |  |
| O=C(O)CCC(=O)OC[C@@H](NC(=O)C(Cl)Cl)[C@H](O)c1ccc([N+](=O)[O-])cc1 | -4.41% [at 42.5 µM] |  |
| CC1=CC[C@@]23C[C@@H]1C(C)(C)[C@@H]2CC[C@H]3C | 2.77% |  |
| CCCCC[C@H](O)/C=C/[C@H]1[C@H](O)CC(=O)[C@@H]1C/C=C\CCCC(=O)O | 0.893% [at 42.5 µM] |  |
| O=C1NC(=O)c2cccc3cccc1c23 | -12.6% |  |
| Cc1ccc(Cl)cc1N | -2.6% |  |
| Cc1ccc(N(CCO)CCO)cc1 | 4.01% |  |
| Cc1cc(CCC(=O)OCCOCCOCCOC(=O)CCc2cc(C)c(O)c(C(C)(C)C)c2)cc(C(C)(C)C)c1O | -1.27% |  |
| COc1ccc(-n2nc(C(F)F)cc2-c2ccc(S(C)=O)cc2)cc1 (stereo not given) | -1.66% |  |
| C[C@@H]1C[C@H]2[C@@H]3CCC4=CC(=O)C=C[C@]4(C)[C@@]3(F)[C@@H](O)C[C@]2(C)[C@@]1(O)C(=O)COP(=O)(O)O | 16.2% |  |
